Source: PubChem BioAssay
FBA Mtb inh: inhibitors of M. tuberculosis fructose-bisphosphate aldolase. purified M. tuberculosis FBA, fluorescence read-out. P9WQA3. actives 2.3% (n = 360,000). inhibition, % at 1 µM; in the data active means inhibition above about 27%;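 further: 0% = vehicle and 100% = reference inhibitor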
BoNT A protease: inhibitors of Botulinum neurotoxin A light chain protease; inhibition, % at 10 µM; multiplex microsphere protease substrate cleavage, flow cytometry; actives 0.17% (n = 360,000); further: plate controls were buffer without enzyme for full effect and enzyme alone for no effect
BoNT F protease: BoNT F light chain protease inhibition. inhibition, % at 10 µM. actives 0.22% (n = 360,000). Multiplex microsphere protease cleavage assay, flow cytometry; in the data active means inhibition above about 35%, passing the limit was not always enough; inconclusive means no clear call, values can overlap the other calls; further: plate controls were buffer without enzyme for full effect and enzyme alone for no effect
Anthrax LF inh2: anthrax lethal factor protease inhibition; P15917; inhibition, % at 10 µM; actives 0.12% (n = 360,000); multiplex microsphere protease cleavage assay, LF; further: plate controls were buffer without enzyme for full effect and enzyme alone for no effect
Target sequence (P15917 whole entry, looked up): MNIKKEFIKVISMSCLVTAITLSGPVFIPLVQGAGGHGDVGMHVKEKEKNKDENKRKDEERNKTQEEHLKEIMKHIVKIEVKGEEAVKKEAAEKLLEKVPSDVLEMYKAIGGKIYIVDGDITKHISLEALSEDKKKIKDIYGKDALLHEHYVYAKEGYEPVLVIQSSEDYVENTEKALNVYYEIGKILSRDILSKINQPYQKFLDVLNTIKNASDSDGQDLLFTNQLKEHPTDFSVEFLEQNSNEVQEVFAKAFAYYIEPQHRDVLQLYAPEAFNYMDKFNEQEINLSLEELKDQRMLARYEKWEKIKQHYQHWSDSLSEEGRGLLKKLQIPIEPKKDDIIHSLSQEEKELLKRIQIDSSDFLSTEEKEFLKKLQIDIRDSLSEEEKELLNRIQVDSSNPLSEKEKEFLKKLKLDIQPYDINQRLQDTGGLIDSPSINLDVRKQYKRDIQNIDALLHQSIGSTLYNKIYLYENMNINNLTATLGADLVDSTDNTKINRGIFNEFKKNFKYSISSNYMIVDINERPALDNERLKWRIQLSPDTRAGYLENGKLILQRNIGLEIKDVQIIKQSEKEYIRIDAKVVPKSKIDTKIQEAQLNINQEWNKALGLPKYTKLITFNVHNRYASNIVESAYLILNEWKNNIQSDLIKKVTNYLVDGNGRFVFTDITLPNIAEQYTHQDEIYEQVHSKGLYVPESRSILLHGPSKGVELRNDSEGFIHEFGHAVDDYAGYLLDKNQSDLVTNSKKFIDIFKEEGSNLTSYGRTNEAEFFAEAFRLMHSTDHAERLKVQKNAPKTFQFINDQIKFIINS
Autofluor counter: flagged as autofluorescent in microsphere protease counterscreen | fluorescence intensity (concentration not given with the values) | compound autofluorescence counterscreen, microsphere flow cytometry; stronger effect = higher value | AID 624483 | actives 3.1% (n = 360,000); in the data active means fluorescence intensity above about 16000; inconclusive means no clear call, values can overlap the other calls
GDH-TPI counter: GDH-TPI coupled enzyme inhibition counter-screen; GDH-TPI coupled enzyme counterscreen, NADH absorbance; inhibition, % at 4.8 µM; actives 1.2% (n = 360,000); AID 588335; in the data active means inhibition above about 30%;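 further: 0% = DMSO wells and 100% = wells lacking the enzyme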
Active calls of the source: *; ? = inconclusive; . = no result given; + = active, no number. A selection: hits, their analogues and other compounds. The true share with any hit is near 6.6%. Unless noted, no stated cut-off is given here; in the data, active means inhibition above about 30%; inconclusive means no clear call, values can overlap the other calls; inactive means below that.

SMILES	FBA Mtb inh	BoNT A protease	BoNT F protease	Anthrax LF inh2	Autofluor counter	GDH-TPI counter
O=C(/C=C/c1ccccc1)c1ccc2c(c1)OCO2	-4.7	-0.2	?	-18.3	2957	40.1*
O=C(O)C1OC2OC3(CCCCC3)OC2C2OC3(CCCCC3)OC12 (configuration not stated)	1.3	3.2	35.7*	-0.8	2111	5.9
O=C(c1ccncc1)c1ccc(N2CCN(C3CC(=O)N(Cc4ccccc4)C3=O)CC2)cc1 (configuration not stated)	9.1	-0.5	-6.8	0.6	5171	18.0
CCOC(=O)c1ccc(NC(=O)CSCc2ccco2)cc1	0.2	?	-3.1	0.0	16501*	10.5
CCCCn1c(-c2cccs2)nc2nc3ccccc3nc21	+	12.2	5.3	4.8	8972	23.4
C=C(C)COc1ccc2oc(C)c(C(=O)OCCOC)c2c1	1.2	?	-4.2	-4.5	24480*	-7.3
O=C(O)c1cn(C2CCCCC2)c2ccccc2c1=O	-0.5	-1.4	?	6.7	4519	15.7
NC1=NC(=Nc2cccc(S(=O)(=O)N3CCOCC3)c2)c2ccccc21	0.7	-0.5	-7.8	-0.1	4735	11.2
CCOC(=O)c1sc(NC(=O)c2ccccc2OC)nc1C	7.0	-0.4	5.3	-8.5	5578	8.1
CC1CCCC(NC(=O)Cn2cc(Br)ccc2=O)C1C (configuration not stated)	-2.1	3.0	6.4	-0.6	8313	2.1
O=C(NCCc1ccc(O)c(O)c1)C1COc2ccccc2O1 (configuration not stated)	-0.2	-1.0	-3.5	0.6	5635	-8.0
CCC(C)Nc1nc(N)c([N+](=O)[O-])c(NCCO)n1 (configuration not stated)	1.3	-0.3	-8.3	4.3	5943	24.9
O=C(NCCCSc1ccccc1)c1cc(Br)ccc1O	3.2	3.0	-5.9	-5.7	5712	2.4
O=C(Nc1ccc(N2CCOCC2)cc1)c1csc([C@@H]2C[C@H](O)[C@@H](CO)O2)n1	-0.4	-0.4	-5.5	-4.2	4196	6.2
CCOc1ccccc1OCC(=O)NN1Cc2ccccc2C1=N	-0.1	0.7	-1.2	0.9	4517	-2.6
CCOc1ccc2c(c1)nc(SCC(=O)c1ccc(Br)s1)n2C	-1.4	1.9	-1.3	1.3	16282*	11.8
Cn1c(SCC(=O)N2CCN(c3cccc(Cl)c3)CC2)nnc1-c1ccncc1	0.9	-0.6	-1.5	0.4	22921*	-1.0
CC(=O)N1CCc2cc(NC(=O)c3ccc(C)cc3)ccc21	1.2	-3.0	-3.2	-2.4	21491*	-2.1
CCc1ccc(C(=O)NC2CCCCC2)s1	-2.7	-2.6	-3.1	-3.9	20340*	-4.6
COc1ccc2c(c1)CCc1c(C(=O)N(C)c3ccccc3)noc1-2	0.0	-0.8	0.0	-4.3	4239	-2.4
CCOc1nc(NCCc2ccc(OC)c(OC)c2)nc(NC(C)(C)CO)n1	3.2	-1.7	-3.6	-2.4	16988*	5.1
O=C(CN1CCCc2ccccc21)NC(=O)NCc1ccco1	2.4	-1.0	-3.4	-4.3	17200*	7.0
O=C(c1ccc(Br)s1)N1CCN(C/C=C/c2ccccc2)CC1	-1.5	-4.1	-8.5	-1.3	22315*	-10.6
COC(=O)C1=C(N)Oc2cc(C)n(CC3CCCO3)c(=O)c2C1c1ccccc1OC (configuration not stated)	2.3	0.0	-9.2	-3.6	2479	5.1
O=C(CCCN1C(=O)CCC1=O)Nc1ccccc1F	1.1	3.6	4.0	2.0	22328*	0.0
SMILES	FBA Mtb inh	BoNT A protease	BoNT F protease	Anthrax LF inh2	Autofluor counter	GDH-TPI counter
COc1cccc(-n2nnc3c(=O)n(Cc4ccc(Cl)cc4)cnc32)c1	0.6	-1.1	-0.8	0.1	21157*	-7.5
Nc1ccc(-c2nc3ccc([N+](=O)[O-])cc3[nH]2)cc1	2.0	-0.9	-9.8	0.5	1971	22.3
COC(=O)c1cc(S(=O)(=O)N2CCC(C)CC2)ccc1F	3.9	2.5	2.4	-0.6	22718*	4.2
N#CCCn1cc(C(N)=O)c(-c2ccc3ccccc3c2)n1	1.3	0.7	-28.4	18.7	3976	7.7
CCN1CCN(CCNC(=O)c2cc(Cl)c(NC(=O)C3=C(C)OCCS3)cc2OC)CC1	-1.8	0.2	-2.2	0.3	4887	6.7
CC(C)Cc1ccc(C(C)C(N)=NCCc2ccccc2)cc1 (configuration not stated)	1.2	-0.8	?	1.9	4685	-1.1
CN(C)c1ccc(NC(=S)NC23CC4CC(CC(C4)C2)C3)cc1	-0.8	-0.5	-5.2	-2.3	4534	0.4
Cc1nn(C)c(C(=O)N2CCc3ccccc32)c1Cl	0.6	?	-0.3	-0.6	21851*	13.6
CCC(=O)Nc1cccc(NC(=O)CSc2nnnn2C)c1	-0.7	-1.2	-2.8	-5.1	16778*	11.7
O=C(Cc1ccc(Cl)cc1)Nc1ccccc1C(=O)N1CCCCC1	0.0	3.8	10.4	1.2	4815	-8.4
COc1ccccc1CNC(=O)[C@H](C)NC(=O)C1CCN(C(=O)[C@@H](N)CC(C)C)CC1	6.8	-0.5	-0.8	-1.6	5311	6.9
COc1ccccc1-c1cc(C(=O)NCc2ccccc2)no1	3.8	-1.1	-1.5	-2.4	21016*	-2.5
O=C(Nc1nc2ccccc2n1CCOc1ccccc1)c1ccco1	2.9	-0.1	-2.4	0.9	2393	34.0*
O=C(Cc1cccc2ccccc12)NCC1CCCO1 (configuration not stated)	6.7	-0.2	-5.9	0.4	2853	1.5
CC1(C(=O)Nc2cccc(NS(C)(=O)=O)c2)Cc2c(-c3cccc(C(N)=O)c3)ccnc2O1 (configuration not stated)	-1.8	0.2	-3.7	-1.9	3940	14.2
CC1Cc2ccccc2N1CC(=O)Nc1cccc(S(N)(=O)=O)c1 (configuration not stated)	-0.5	2.2	0.3	0.1	3316	-2.5
C/C(=N\NC(=O)c1ccc(Cl)c(Cl)c1)c1ccccn1	2.4	11.1	37.4*	-3.5	3592	8.8
COc1ccccc1NS(=O)(=O)c1cccc(C(=O)N/N=C(\C)c2cccnc2)c1	5.3	.	.	.	.	1.3
Cn1ccnc1-c1nnn(-c2ccc(Cl)c(Cl)c2)n1	3.1	-0.5	-1.1	1.0	2969	6.7
Cc1nnc(-c2cccc(Br)c2)c2cn(-c3ccc(Br)cc3)nc12	2.8	0.9	10.1	-4.4	17435*	-8.4
C[C@@H]1CN([C@@H](C)CO)C(=O)c2cc(Br)cnc2O[C@H]1CN(C)C(=O)Nc1ccc2c(c1)OCO2	3.0	0.0	0.9	-1.5	3074	0.5
c1ccc(CN2CCC3CC2c2cc(N4CCCCC4)ccc23)cc1 (configuration not stated)	2.5	-0.3	1.9	-10.6	3021	8.2
Cc1cccn2c(=O)c3cc(C(=O)NCc4ccccc4)c(=N)n(CCCN4CCOCC4)c3nc12	124.7*	1.1	-7.8	-17.5	5151	5.6
O=C(c1ccccn1)N1CCN(C(=O)c2ccccn2)CC1	0.1	-0.5	-2.4	-0.2	16386*	0.6
Cc1cc(C(=O)N/N=C/c2ccc([N+](=O)[O-])cc2)c2ccccc2n1	-4.6	-1.8	?	1.8	4403	51.0*
Cc1cc(OCC(=O)N2CCN(c3ccccc3)CC2)c2c(C)cc(=O)oc2c1	-1.0	1.4	7.4	-2.2	5196	12.0
